High-throughput results: PubChem BioAssay, Broad Institute
Sampled rows, rich in hits. Any-hit rate of the full collection: about 7.4%.
NOMO-1 viab: STK33 inhibitor candidate reducing NOMO-1 cell viability | NOMO-1 AML viability, CellTiter-Glo luminescence, 72 h | inhibition, % (test concentration not listed) | 7.5% of 37,000 active | AID 2330; in the data active means inhibition above about 80%; inconclusive means no clear call, values can overlap the other calls
MITF inhib: inhibitors of MITF; TRPM1 promoter luciferase, luminescence, 24 h; inhibition, % (test concentration not listed); 0.28% of 37,000 active; in the data active means inhibition above about 85%; inconclusive means no clear call, values can overlap the other calls; inactive means below about 68%;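 further: human melanocyte line stably carrying TRPM1 promoter luciferase reporter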
YB-1 expr inh: YB-1 expression inhibition; delta delta Cp (YB-1 minus CDIP) (no concentration beside the values); U2OS, qRT-PCR YB-1 vs CDIP delta delta Cp, 16 h; active compounds read high; zero = DMSO, each unit about twofold; 0.37% of 30,000 active;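 active means delta delta Cp rounded down to an integer at or above 3, about 3 SD of DMSO wells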;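 further: higher means less YB-1 transcript or more CDIP transcript relative to DMSO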
Shh pathway inh: blocks Sonic Hedgehog signaling | Shh-LIGHT2 Gli-luciferase reporter, 30 h | inhibition, % (test concentration not listed) | 2.1% of 22,000 active | AID 2313;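 active means mean inhibition across valid replicates above about 65%, limit read from the data; inconclusive means mean under the limit, yet half or more replicates past it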;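 further: pathway switched on by Shh-conditioned medium diluted 1 in 25 in low serum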
PD-1 reverse act: reversal of PD-1 mediated T-cell inhibition | primary human CD4 T cells, PD-L1 beads, CellTiter-Glo 96 h | activation, % (concentration not given with the values) | 29,000 tested, under 10 active; call rule not given here;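 further: 0% = median vehicle wells and 100% = positive control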
Active calls of the source: *; ? = inconclusive; . = not tested or not shown; ! = not confirmed by another sample.

SMILES	NOMO-1 viab	MITF inhib	YB-1 expr inh	Shh pathway inh	PD-1 reverse act
C[C@@H]1Cc2c(Cl)cc(C(=O)N[C@@H](Cc3ccccc3)C(=O)O)c(O)c2C(=O)O1	.	.	1	78*	.
O=C1C=C2C=C[C@@H]3C[C@@]2(O1)[C@H]1CCCCN31	91*	25	-0.0014	72*	.
Cc1ccc(S(=O)(=O)N2CCCCC2)cc1C(=O)Oc1cccc2cccnc12	116*	-28	-0.43	-14	1
CC(C)N(C(=O)SCC(Cl)=C(Cl)Cl)C(C)C	10	7	0.27	-6	.
COc1ccc(OC)c(NC(=S)NCCc2cnc[nH]2)c1	38	-11	.	.	3
CCCCC/C=C\C/C=C\C/C=C\C/C=C\CCCC(=O)NCc1ccc(O)c(OC)c1	117*	8	0.037	41	.
OC[C@H]1O[C@@H](n2cnc3cc(Cl)c(Cl)cc32)C(O)[C@H]1O (stereo partly drawn)	87*	-22	0.15	39	4
CN(CC(=O)Nc1ccc(Cl)cc1C(=O)c1ccccc1)S(=O)(=O)c1ccc(Cl)cc1	18	11	.	.	-1
CCOC(=O)C1C2c3ccccc3C(c3ccccc32)C1C(=O)OCC (stereo not drawn)	35	22	0.0043	-36	0
C=CC(C)(C)[C@@]12C[C@H]3C(=O)N/C(=C\c4cnc[nH]4)C(=O)N3[C@@H]1Nc1ccccc12	3	-11	0.43	9	0
C/C=C(/C)C(=O)O[C@H]1C(C)=C2[C@H]([C@@H]1OC(=O)CCCCC)[C@@](C)(OC(C)=O)C[C@H](OC(=O)CCC)[C@@]1(O)[C@H]2OC(=O)[C@@]1(C)O	99*	69	.	105*	-42
COC1=CC(=O)O[C@@H](CCc2ccccc2)C1	12	-2	0.29	-21	0
CNc1ccc2oc(C[C@@H]3OC4(CC[C@@H]3C)O[C@H](C(C)C(=O)c3ccc[nH]3)[C@H](C)C[C@H]4C)nc2c1C(=O)O (stereo partly drawn)	120*	105*	-0.00083	104*	.
C/C=C\C(=O)O[C@@H]1C[C@H]2O[C@@H]3C=C(C)C(=O)C[C@]3(C)[C@]1(C)[C@]21CO1	122*	92*	0.98	65*	-9
CCOC(=O)c1c(C)n(Cc2ccccc2)c2ccc(OCC(O)CNC(C)(C)C)cc12 (stereo not drawn)	117*	58	0.4	61	-7
COc1cc(C2=NC(O)C(=O)Nc3ccc(Cl)cc32)ccc1O (stereo not drawn)	3	3	-0.27	-15	4
COc1ccc(CC2C(=O)OCC2Cc2ccc3c(c2)OCO3)cc1OC (stereo not drawn)	8	7	-0.52	12	2
N#CC(C#N)=Cc1cc(O)c(O)c(O)c1	45	-10	-0.049	42	0
COc1ccc2c3c1O[C@H]1[C@@H](O)C=C[C@H]4C(C2)N(C)CCC341 (stereo partly drawn)	.	.	0.87	4	.
C[CH2][Hg][S]c1ccccc1C(=O)O	111*	105*	-0.6	?	.
CC1=CC(=O)C2=C(C)C[C@H](O)[C@@H]3[C@H](OC(=O)[C@@H]3C)[C@@H]12	.	.	0.33	-18	.
O=C(c1ccco1)c1cn(CCCOc2ccccc2)c2ccccc12	31	0	.	.	-1
C[C@@H]1O[C@@H](O[C@@H]2C=C3CCC4C(CC[C@]5(C)[C@@H](c6ccc(=O)oc6)CC[C@]45O)[C@@]3(C)CC2)[C@H](O)[C@H](O)[C@H]1O (stereo partly drawn)	120*	42	-1.4	-21	.
OC[C@H]1O[C@@H](Oc2ccc(/C=C/c3cc(O)cc(O)c3)cc2O)[C@H](O)[C@@H](O)[C@@H]1O	.	.	0.42	-18	.
CCCCn1c(=O)c(C(=O)NCc2ccccn2)c(O)c2ccccc21	66	32	.	.	.
SMILES	NOMO-1 viab	MITF inhib	YB-1 expr inh	Shh pathway inh	PD-1 reverse act
C/C1=C/[C@@H](C)C/C=C/[C@H]2[C@@H]3O[C@]3(C)[C@@H](C)[C@H]3[C@H](Cc4c[nH]c5ccccc45)NC(=O)[C@]32C(=O)/C=C\C(=O)[C@@H]1O	.	.	0.48	102*	.
Cc1ccc(NC(=O)c2cccc(OC(=O)N(C)c3ccccc3)c2)cc1C	20	5	0.2	76*	-1
CCN1C[C@]2(COC)[C@H](O)C[C@H](OC)[C@@]34[C@@H]5C[C@]6(O)[C@H](OC(=O)c7ccccc7)[C@@H]5[C@@](OC(C)=O)(C([C@H](OC)[C@H]23)[C@@H]14)[C@@H](O)[C@@H]6OC	29	10	0.21	22	4
CNc1ccccc1C(=O)O	2	-9	0.2	2	.
C=CC1C[N+]2([O-])CCC1CC2C(O)c1ccnc2ccccc12 (stereo not drawn)	.	.	0.5	-13	.
CCN1C[C@]2(C)CC[C@H](OC)[C@@]34C2[C@H](O)C([C@@H]13)[C@@]1(OC)C[C@H](OC)[C@H]2C[C@@H]4[C@@H]1[C@H]2O	4	-13	-0.2	-12	0
C=C1[C@@]23C(=O)O[C@H](C)[C@]24O[C@@]2(C(=C)[C@]5(C=CC(=O)OC5(C)C)CC[C@]32C)[C@H](O)[C@@]1(C)OC4=O	9	1	-0.38	-2	-2
C=C(CO)C(=O)O[C@H]1CC(=C)[C@@H]2C[C@H](O)C(=C)[C@@H]2[C@H]2OC(=O)C(=C)[C@@H]21	121*	-45	0.68	90*	-4
CC(C)(C)c1nc2ccccc2c(=O)n1-c1ccc(F)cc1F	9	2	-0.17	1	-1
C[C@@H]1C[C@@H]([C@H](O)CC2CC(=O)NC(=O)C2)C(=O)[C@@H](C)C1	114*	72	-0.55	50	.
N#CC(C#N)=Cc1ccc(O)cc1	87*	-3	-1.1	57	-2
CC1=NCCc2c1[nH]c1cc(O)ccc21	6	1	0.043	80*!	0
